The record followed here is PubChem BioAssay (EPA / NIEHS).

Assay [1] is described as follows: ATG_E_Box_CIS: Attagene CIS-FACTORIAL HepG2 Assay for human Enhancer Box (E-box) (AID 2282936). As to conditions: HepG2 E-box cis-reporter transcription, actives raise or lower the signal. In short, it runs like this:
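Fluorescent reporter fragments separated by capillary electrophoresis gave the signal; mRNA came from HepG2 cells transfected with cis-element reporters and treated 24 h. Curves fitted bidirectionally relative to DMSO controls.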

Assay [2] is described as follows: ATG_M_61_CIS: Attagene CIS-FACTORIAL HepG2 Assay for M61 Transcription Factor (Internal Marker) (AID 2282937). To be noted: HepG2 Attagene CIS-FACTORIAL M61 internal marker reporter; actives raise or lower the signal. The method, boiled down: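 Readout: fluorescent reporter mRNA fragments resolved by capillary electrophoresis after RT-PCR. Transiently transfected human HepG2 cells carried MRTU constructs reporting endogenous TF activity; 24 h chemical exposure; gain or loss of signal fitted relative to DMSO.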

Assay [3] is described as follows: ATG_EGR_CIS: Attagene CIS-FACTORIAL HepG2 Assay for human Early Growth Response 1 (EGR1) (AID 2282938). As to conditions: HepG2 Attagene CIS-FACTORIAL EGR reporter mRNA; actives raise or lower the signal. In short, it runs like this: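 Read-out: fluorescent reporter-mRNA fragments resolved by capillary electrophoresis after RT-PCR, 24 h post-dose in transiently transfected HepG2. Endogenous transcription-factor activity reported via cis-element-regulated reporter units; gain or loss fitted relative to DMSO.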

Assay [4] is described as follows: ATG_M_19_CIS: Attagene CIS-FACTORIAL HepG2 Assay for M19 Transcription Factor (Internal Marker) (AID 2282939). To be noted: HepG2 Attagene CIS-FACTORIAL M19 internal marker reporter; actives raise or lower the signal. In short, it runs like this: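 In this multiplexed cell assay, transiently transfected HepG2 reporter units report endogenous transcription-factor activity; after 24 hours of treatment, labelled reporter cDNA fragments are quantified by capillary electrophoresis and fitted bidirectionally against DMSO.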

The nature of assay [5]: ATG_Ets_CIS: Attagene CIS-FACTORIAL HepG2 Assay for human Erythroblast Transformation Specific (ETS) (AID 2282941). As to conditions: HepG2 ETS cis-reporter transcription, actives raise or lower the signal. The method, boiled down:
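Bidirectional fit versus DMSO of reporter mRNA signal, detected by RT-PCR and capillary electrophoresis in HepG2 cells transiently transfected with cis-element reporters and dosed 24 h.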

The target in assay [6] is Hepatocyte nuclear factor 3-beta (Homo sapiens) (UniProt Q9Y261). Briefly: ATG_FoxA2_CIS: Attagene CIS-FACTORIAL HepG2 Assay for human Forkhead box A2 (FOXA2) (AID 2282942). As to conditions: HepG2 cis-reporter transcription factor activity, 24 h; actives raise or lower the signal. In short, it runs like this:
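Readout: fluorescent reporter transcripts resolved by capillary electrophoresis after RT-PCR. Transiently transfected HepG2, 24 h compound exposure, endogenous TF activity at cis promoter elements. Gain or loss of signal fitted relative to DMSO.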

The nature of assay [7]: ATG_FoxO_CIS: Attagene CIS-FACTORIAL HepG2 Assay for human Forkhead box O (FoxO) (AID 2282943). As to conditions: HepG2 Attagene cis-reporter, FoxO element, mRNA; actives raise or lower the signal. In short, it runs like this:
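HepG2, transient MRTU transfection (cis element, endogenous TFs). Dose 24 h. TriZol RNA → oligo(dT) RT → PCR → 6-FAM primer extension → HpaI cut → CE. Gain/loss vs DMSO.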

The nature of assay [8]: ATG_GATA_CIS: Attagene CIS-FACTORIAL HepG2 Assay for human GATA Binding Protein (AID 2282944). As to conditions: HepG2 GATA cis-element reporter, Attagene multiplex mRNA; actives raise or lower the signal. The method, boiled down:
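Measures endogenous transcription factor-driven reporter mRNA in HepG2 cells transiently carrying cis-regulated constructs. 24 h dosing; RNA via oligo(dT) reverse transcription, PCR, HpaI digestion, capillary electrophoresis; fitted relative to DMSO.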

Assay [9] deals with Bile acid receptor (Homo sapiens) (UniProt Q96RI1). Nature of the assay: ATG_IR1_CIS: Attagene CIS-FACTORIAL HepG2 Assay for human Nuclear Receptor Subfamily 1 Group H Member 4 (NR1H4), IR1 submotif (AID 2282946). As to conditions: IR1 reporter transcription, actives raise or lower the signal. In short, it runs like this: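 HepG2 cells transiently transfected with multiplexed cis-element reporter units read endogenous transcription factor activity. After 24 h compound exposure, reporter mRNA was quantified by RT-PCR, fluorescent labelling, HpaI digestion and capillary electrophoresis; bidirectional fitting versus DMSO baseline.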

Assay [10] in a line: ATG_GRE_CIS: Attagene CIS-FACTORIAL HepG2 Assay for human Glucocorticoid Response Elements (GRE) (AID 2282947). To be noted: HepG2 GRE cis-reporter, Attagene multiplex mRNA; actives raise or lower the signal. In short, it runs like this:
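Multiplexed cis-reporter mRNA induction, HepG2, 24 h post-dose. RT-PCR, FAM-labelled, HpaI-digested amplicons by CE. Bidirectional fit vs DMSO.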

Assay [11] can be described thus: ATG_ISRE_CIS: Attagene CIS-FACTORIAL HepG2 Assay for human Interferon Regulatory Factor 1 (IRF1) binding to an Interferon-Stimulated Response Element (ISRE) (AID 2282948). As to conditions: HepG2 ISRE cis-reporter (Attagene), mRNA transcription readout; actives raise or lower the signal. The method, boiled down: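 Uses HepG2 liver cells transfected with cis-regulated reporters and measures mRNA 24 h post-dosing through RT-PCR, primer-extension labelling and capillary electrophoresis, with DMSO as negative control.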

Assay [12] in a line: ATG_M_32_CIS: Attagene CIS-FACTORIAL HepG2 Assay for M32 Transcription Factor (Internal Marker) (AID 2282949).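 Note: background control marker of the multiplexed CIS panel rather than a real target.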 As to conditions: HepG2 Attagene cis-factorial M32 reporter, mRNA; actives raise or lower the signal. The method, boiled down: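 Using DMSO as baseline, bidirectional curve fits were applied to reporter mRNA signals. These came from transiently transfected HepG2 cells exposed for 24 h, with RNA analysed by RT-PCR, FAM primer extension, HpaI digestion and CE.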

The nature of assay [13]: ATG_M_06_CIS: Attagene CIS-FACTORIAL HepG2 Assay for M06 Transcription Factor (Internal Marker) (AID 2282950). To be noted: HepG2 Attagene CIS-FACTORIAL M06 internal marker reporter; actives raise or lower the signal. In short, it runs like this:
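One of many multiplexed endpoints: HepG2 reporter mRNA after 24 h dosing, detected by RT-PCR and capillary electrophoresis fluorescence; gain or loss of signal analysed against DMSO.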

For assay [14], the target named is Hypoxia-inducible factor 1-alpha (Homo sapiens) (UniProt Q16665). Briefly: ATG_HIF1a_CIS: Attagene CIS-FACTORIAL HepG2 Assay for human Hypoxia Inducible Factor 1 (HIF1A) (AID 2282951). To be noted: HepG2 Attagene cis-factorial HIF1a reporter transcription; actives raise or lower the signal. In short, it runs like this:
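RT-PCR/capillary electrophoresis fluorescence readout of reporter transcripts from endogenous-TF-driven cis elements in transfected HepG2 cells, 24 h exposure; activity fitted in both directions against DMSO controls.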

In assay [15] the target is Hepatocyte nuclear factor 6 (Homo sapiens) (UniProt Q9UBC0). Briefly: ATG_HNF6_CIS: Attagene CIS-FACTORIAL HepG2 Assay for human Hepatocyte Nuclear Factor 6 (HNF6) (AID 2282952). As to conditions: HepG2 Attagene cis-factorial HNF6 reporter transcription; actives raise or lower the signal. The method, boiled down: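 Endogenous transcription factor activity in human HepG2 liver cells was captured through cis-regulated reporter constructs. After 24 h treatment, reporter mRNA was measured by RT-PCR with capillary electrophoresis, and activity was fitted in both directions relative to DMSO.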

The target in assay [16] is Heat shock factor protein 1 (Homo sapiens) (UniProt Q00613). Nature of the assay: ATG_HSE_CIS: Attagene CIS-FACTORIAL HepG2 Assay for human Heat Shock Transcription Factor 1 (HSE) (AID 2282953). As to conditions: HepG2 HSE cis-reporter, Attagene RNA transcription; actives raise or lower the signal. The method, boiled down:
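Using HepG2 with transfected cis-driven reporter constructs, compound effects on endogenous factor activity are scored as reporter mRNA change at 24 h. Detection: RT-PCR, HpaI digestion, capillary electrophoresis; bidirectional fitting to DMSO.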

The nature of assay [17]: ATG_MRE_CIS: Attagene CIS-FACTORIAL HepG2 Assay for human Metal Responsive Element (MRE) (AID 2282954). As to conditions: HepG2 MRE cis-reporter transcription, Attagene multiplex; actives raise or lower the signal. The method, boiled down:
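Multiplexed cis-reporter assay in human HepG2 liver cells, 24 h incubation with test chemical. Reporter transcripts measured by RT-PCR and capillary electrophoresis; values from bidirectional curve fitting versus DMSO.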

The nature of assay [18]: ATG_PBREM_CIS: Attagene CIS-FACTORIAL HepG2 Assay for human Phenobarbital-responsive Enhancer Module (PBREM) (AID 2282955). As to conditions: HepG2 PBREM cis-reporter, Attagene multiplexed transcription; actives raise or lower the signal. The method, boiled down: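 Reporter mRNA read by RT-PCR, 6-FAM primer extension, HpaI digestion and capillary electrophoresis. Transfected HepG2 cells, 24 h compound exposure. Gain or loss of signal fitted bidirectionally relative to DMSO baseline.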

A short description of assay [19]: ATG_GLI_CIS: Attagene CIS-FACTORIAL HepG2 Assay for human Zinc Finger Protein GLI1 (AID 2282945). As to conditions: HepG2, Attagene cis-factorial reporter mRNA, GLI element; actives raise or lower the signal. The method, boiled down: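 Bidirectional curve fits relative to DMSO, using reporter mRNA levels from RT-PCR plus capillary electrophoresis. Cells were HepG2 transiently carrying cis-regulated reporter constructs, harvested 24 h after dosing.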

What is called AC50 is the concentration giving half of the maximal activity seen.

Several values for one entry are separate records, joined by “and”; a condition that tells them apart may be missing. Equal values may be shown once. Where a structure was tested more than once in an assay, its records may differ in their call. Activity calls are given as the source filed them. Rule for the calls: active = hit-call score of the fitted dose curve at least 0.9, where 1 is the maximum; inactive = score below 0.9.

Sequence of Hypoxia-inducible factor 1-alpha (Homo sapiens) (Q16665 whole entry, looked up): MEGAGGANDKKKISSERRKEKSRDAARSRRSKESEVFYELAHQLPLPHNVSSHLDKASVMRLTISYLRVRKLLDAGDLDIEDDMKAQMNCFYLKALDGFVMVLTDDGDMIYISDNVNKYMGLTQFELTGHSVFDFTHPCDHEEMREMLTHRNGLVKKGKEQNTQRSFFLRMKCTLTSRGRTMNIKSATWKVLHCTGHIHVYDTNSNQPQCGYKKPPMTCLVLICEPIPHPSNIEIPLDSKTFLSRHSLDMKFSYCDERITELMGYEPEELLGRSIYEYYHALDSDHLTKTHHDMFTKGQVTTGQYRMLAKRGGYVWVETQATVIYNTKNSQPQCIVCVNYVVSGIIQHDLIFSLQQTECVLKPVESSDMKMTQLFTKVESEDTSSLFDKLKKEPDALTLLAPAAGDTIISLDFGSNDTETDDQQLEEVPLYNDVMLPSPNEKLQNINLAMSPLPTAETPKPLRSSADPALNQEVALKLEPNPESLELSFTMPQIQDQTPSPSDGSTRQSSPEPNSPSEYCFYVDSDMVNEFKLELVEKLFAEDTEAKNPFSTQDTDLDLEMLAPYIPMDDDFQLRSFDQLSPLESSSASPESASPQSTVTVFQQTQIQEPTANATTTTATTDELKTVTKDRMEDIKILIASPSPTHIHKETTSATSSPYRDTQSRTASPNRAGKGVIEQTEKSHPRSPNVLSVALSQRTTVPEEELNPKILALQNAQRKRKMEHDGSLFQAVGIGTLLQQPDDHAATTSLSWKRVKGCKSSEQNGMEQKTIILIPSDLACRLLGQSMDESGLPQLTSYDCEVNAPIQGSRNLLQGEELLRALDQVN
Sequence of Heat shock factor protein 1 (Homo sapiens) (Q00613 whole entry, looked up): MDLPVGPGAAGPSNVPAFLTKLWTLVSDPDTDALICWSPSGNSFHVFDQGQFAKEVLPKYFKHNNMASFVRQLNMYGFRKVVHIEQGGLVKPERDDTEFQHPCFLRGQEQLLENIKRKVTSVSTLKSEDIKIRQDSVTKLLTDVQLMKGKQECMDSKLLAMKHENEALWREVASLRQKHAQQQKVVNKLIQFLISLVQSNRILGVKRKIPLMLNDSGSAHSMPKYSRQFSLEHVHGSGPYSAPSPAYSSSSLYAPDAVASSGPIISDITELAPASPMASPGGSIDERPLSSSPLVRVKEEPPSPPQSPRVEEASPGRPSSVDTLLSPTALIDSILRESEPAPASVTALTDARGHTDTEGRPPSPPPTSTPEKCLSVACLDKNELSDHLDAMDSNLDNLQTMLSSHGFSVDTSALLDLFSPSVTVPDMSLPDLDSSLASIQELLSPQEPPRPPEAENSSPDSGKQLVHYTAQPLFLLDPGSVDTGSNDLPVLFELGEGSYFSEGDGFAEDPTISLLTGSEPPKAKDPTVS
Sequence of Hepatocyte nuclear factor 6 (Homo sapiens) (Q9UBC0 whole entry, looked up): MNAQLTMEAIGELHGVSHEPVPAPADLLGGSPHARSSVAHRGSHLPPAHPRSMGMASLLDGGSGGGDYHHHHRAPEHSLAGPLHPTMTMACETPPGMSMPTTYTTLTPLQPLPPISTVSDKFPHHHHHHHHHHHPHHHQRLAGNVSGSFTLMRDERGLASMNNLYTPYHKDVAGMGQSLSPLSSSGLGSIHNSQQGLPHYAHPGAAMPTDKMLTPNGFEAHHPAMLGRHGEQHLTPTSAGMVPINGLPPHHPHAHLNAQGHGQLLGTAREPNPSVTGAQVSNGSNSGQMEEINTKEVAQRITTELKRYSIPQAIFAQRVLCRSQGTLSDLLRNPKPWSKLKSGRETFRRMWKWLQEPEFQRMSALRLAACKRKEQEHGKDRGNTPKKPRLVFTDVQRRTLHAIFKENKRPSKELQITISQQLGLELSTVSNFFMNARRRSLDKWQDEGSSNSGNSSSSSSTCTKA
Sequence of Hepatocyte nuclear factor 3-beta (Homo sapiens) (Q9Y261 whole entry, looked up): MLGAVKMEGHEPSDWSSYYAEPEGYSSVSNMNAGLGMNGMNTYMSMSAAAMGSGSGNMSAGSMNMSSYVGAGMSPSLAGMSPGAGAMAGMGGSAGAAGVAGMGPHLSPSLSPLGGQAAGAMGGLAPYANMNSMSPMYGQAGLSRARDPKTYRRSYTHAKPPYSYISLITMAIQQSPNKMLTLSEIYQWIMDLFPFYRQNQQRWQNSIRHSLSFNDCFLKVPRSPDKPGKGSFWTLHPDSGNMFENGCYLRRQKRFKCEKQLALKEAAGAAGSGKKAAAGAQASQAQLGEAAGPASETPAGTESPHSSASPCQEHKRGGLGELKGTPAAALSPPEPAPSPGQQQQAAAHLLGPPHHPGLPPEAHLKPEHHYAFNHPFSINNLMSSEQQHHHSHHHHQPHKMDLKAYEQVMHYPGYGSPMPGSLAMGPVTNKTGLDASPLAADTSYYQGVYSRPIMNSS
Sequence of Bile acid receptor (Homo sapiens) (Q96RI1 whole entry, looked up): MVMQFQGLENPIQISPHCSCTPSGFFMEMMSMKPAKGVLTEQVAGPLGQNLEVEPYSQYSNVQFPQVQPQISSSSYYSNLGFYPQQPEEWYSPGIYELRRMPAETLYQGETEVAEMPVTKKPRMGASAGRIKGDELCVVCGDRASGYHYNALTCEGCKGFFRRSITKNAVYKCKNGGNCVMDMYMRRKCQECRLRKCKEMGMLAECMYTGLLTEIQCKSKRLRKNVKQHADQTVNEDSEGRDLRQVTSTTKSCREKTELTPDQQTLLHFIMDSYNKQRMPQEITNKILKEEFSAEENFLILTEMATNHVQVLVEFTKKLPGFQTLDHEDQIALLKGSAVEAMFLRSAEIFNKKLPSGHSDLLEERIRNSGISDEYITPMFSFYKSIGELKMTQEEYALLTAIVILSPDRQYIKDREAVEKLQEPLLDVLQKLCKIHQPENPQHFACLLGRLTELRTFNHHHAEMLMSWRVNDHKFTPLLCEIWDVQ

`CCCCCCC(C=O)=Cc1ccccc1`: the outcome in assay [1], in assay [2], in assay [3], in assay [4], in assay [5] and in assay [6] was inactive. Moreover, the compound was called inactive in [7], in [8], in assay [9], in assay [10], in [11] and in [12]. The outcome in assay [13], in [14], in [15] and in [18] was inactive. Further, the AC50 in [16] is 157 µM (active) and 93.3 µM (active); in [17] it was 137 µM (active) and 89.2 µM (active).
With `Cc1cc(SC2=C(O)C[C@@](CCc3ccc(N)cc3)(C(C)C)OC2=O)c(C(C)(C)C)cc1CO`, the result in assay [1], in [2], in assay [3], in assay [4], in assay [5] and in assay [6] was inactive. In addition, the call in assay [7], in assay [8], in assay [9], in assay [11], in assay [12] and in assay [13] was inactive. The call in [14], in assay [15], in assay [16] and in assay [17] was inactive.
With `CC(N)=O`, the result in assay [1], in assay [2], in [3], in assay [4], in assay [5] and in assay [6] was inactive. In addition, the outcome in assay [7], in [8], in [19], in [11], in assay [12] and in assay [13] was inactive. Besides, the compound was classed as inactive in assay [15], in [16] and in [17]. For the same compound, the AC50 in assay [16] is 133 µM (active).
Regarding `Cc1occc(=O)c1O`, the outcome in assay [1], in [2], in assay [3], in assay [4], in [5] and in assay [6] was inactive. The call in assay [7], in assay [8], in [11], in assay [12], in assay [13] and in [14] was inactive. The outcome in [15], in assay [16], in assay [17] and in assay [18] was inactive.
For the compound `CC(=O)OC1CC(C)OC(C)O1` (centres undefined), the outcome in assay [1], in [2], in [3], in [4], in assay [5] and in assay [6] was inactive. Also, the call in assay [7], in assay [8], in [9], in assay [11], in [12] and in [13] was inactive. In addition, the compound was classed as inactive in [14], in [15], in [17] and in assay [18].
With `Oc1ccccc1O`, the outcome in assay [1], in [2], in assay [3], in assay [4], in [5] and in assay [6] was inactive. In addition, the result in assay [7], in [8], in assay [19], in [11], in [12] and in assay [13] was inactive. Further, the call in assay [15], in assay [16], in assay [17] and in assay [18] was inactive.
With `CCc1cc(C2=C(C(=O)O)N(c3ccccc3C(F)(F)F)S(=O)(=O)c3ccccc32)cc2c1OCO2`, the outcome in [1], in assay [2], in assay [3], in [4], in [5] and in [6] was inactive. In addition, the compound was classed as inactive in [7], in assay [8], in assay [12], in [13], in assay [14] and in [15]. Further, the AC50 in [11] was 149 µM (active); in assay [16], 154 µM (active); in assay [17], 58.5 µM (active); in [18], 19.8 µM (active).
